Screening data deposited in PubChem BioAssay by SRMLSC.
This is a sample that favours compounds with a hit; in the whole collection about 6.8% have one here.
A340 absorber: absorbance at 340 nm; compound absorbance at 340 nm, fold over control; fold change at 10 µM; 65,000 tested, under 10 active;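 active = at 10 µM dose, initial 340 nm absorbance at least 2 fold that of control wells; inactive = change under 2 fold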;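 note: initial absorbance extrapolated from kinetic A340 decline of NADH oxidation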
Spn DPM-DC inh: blocks S. pneumoniae diphosphomevalonate decarboxylase; purified DPM-DC, PK/LDH coupled NADH fluorescence; calls only at 10 µM; actives 0.49% (n = 65,000); AID 556;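 active = the 320 compounds with the highest percent inhibition in the single-dose primary screen, excluding strongly autofluorescent ones, cut at about 32% in these data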;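 note: kinetic rate of NADH fluorescence loss reporting ADP formed by the decarboxylase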
MK inhibit: blocks S. pneumoniae mevalonate kinase | actives 0.48% (n = 65,000) | purified MK, PK/LDH-coupled NADH absorbance 340 nm | inhibition, % at 10 µM;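 active = ranked among the strongest by inhibition in the single 10 µM screen, a fixed top-ranked set picked for dose follow-up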
NADH enzymes: blocks coupling enzymes of NAD/NADH assays | coupled PK/LDH NADH assays, four targets | IC50, µM (top dose mostly 10 µM), for the others: top-dose inhibition | actives 0.02% (n = 65,000) | AID 774;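 active = single-dose screening hits from any of four coupled enzyme assays that gave an IC50 when retested across doses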;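 note: the DPM-DC format reads NADH fluorescence rather than 340 nm absorbance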
PMK inhibit: S. pneumoniae PMK inhibition; AID 539; inhibition, % at 10 µM; purified PMK, PK/LDH-coupled NADH absorbance 340 nm; actives 0.49% (n = 65,000);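 active = top-ranked compounds by inhibition in the single 10 µM screen, taking a fixed number of the strongest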;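 note: 0% = full reaction with DMSO carrier and 100% = background rate without enzyme reaction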
Autofluor 339: intrinsic fluorescence of library compounds, ex339/em460 – biochemical, MLSMR library, data from DPM-DC assay, artefact control, profiling panel | compound autofluorescence, ex339/em460 nm, NADH buffer; stronger effect = higher value; 1 = no-compound wells, NADH background | fluorescence fold increase at 10 µM | AID 709 | actives 5.5% (n = 65,000);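 active = at 10 µM, mean starting fluorescence two-fold or more over control wells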;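 note: signal is the first read of a kinetic run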
* = called active by the depositor; i = inactive; x = no result given; + = active, no number.

SMILES	A340 absorber	Spn DPM-DC inh	MK inhibit	NADH enzymes	PMK inhibit	Autofluor 339
CCOC(=O)c1cccc(NC(=O)CN2C(=O)C3C4C=CC(C4)C3C2=O)c1 (stereo not given)	0.98	i	6	5%	10	1.1
COc1ccc(S(=O)(=O)Cc2ccc(C(=O)N3CCN(C(=O)c4ccco4)CC3)o2)cc1	1	i	1	2%	5	1.1
COCCCn1c(SCC(=O)OC2CCCCC2)nnc1-c1cccs1	0.99	i	5	5%	11	1.1
O=C(NCCCN1CCCC1=O)c1cccc(C(F)(F)F)c1	1	i	5	4%	7	1.1
Cc1cccc(OCC2=NS(=O)(=O)c3ccccc3N2)c1	0.99	i	5	5%	10	1.1
COc1ccc(N2CC(C(=O)NCCCN3CCOCC3)CC2=O)cc1 (stereo not given)	1	i	51*	17%	0	1.1
COc1cc2[nH]c3c(=O)n(CCN4CCCCC4)cnc3c2cc1OC	1.1	x	11	10%	9	3.6*
CCc1ccc(C2=Nn3c(nnc3-c3cccs3)SC2)cc1	1	i	0	6%	19	1
Cc1cc(C)c2c(n1)nn1c(C)c(CCC(=O)NCc3ccco3)c(C)nc21	1.1	x	9	10%	10	2.1*
CC(=O)Nc1ccc(S(=O)(=O)N(Cc2ccco2)CC2CCCO2)cc1 (stereo not given)	1	i	6	4%	7	1.1
CCOC(=O)c1[nH]c2ccc(OCC)cc2c1NC(=O)CN1CCCC(C)C1 (stereo not given)	1.1	x	3	5%	6	3.9*
NC(=O)c1ccccc1NS(=O)(=O)Cc1ccc(Cl)cc1	1.1	x	2	3%	3	3.9*
CC1(C)CC(=O)c2c(nc3ccccc3c2N)C1	1.1	i	0	4%	0	2.8*
CCOC(=O)c1c(NC(=O)c2ccco2)sc(C(=O)N2CCCC2)c1C	1.1	i	3	1%	0	1.2
OCCN(Cc1ccccc1)CC1CCCCC1	1.1	i	43*	14%	0	1.1
COC(=O)c1[nH]c2cccc(OC)c2c1NC(=O)CN1CCN(c2cccc(OC)c2)C(C)C1 (stereo not given)	1.1	i	4	13%	10	3*
O=C(CN1C(=O)C2CC=CCC2C1=O)OCCN1C(=O)c2ccccc2C1=O (stereo not given)	1.1	i	12	10%	15	1.1
CC(=O)N(Cc1cccnc1)Cc1cc2ccccc2[nH]c1=O	1.1	i	4	6%	13	1.4
Cc1ccc2oc(-c3ccc(NC(=O)CC(C)C)cc3)nc2c1	1.1	x	2	3%	4	2.2*
CCn1c(=N)c(C(N)=O)cc2c(=O)n3cccc(C)c3nc21	1.1	x	9	5%	0	1.9
COC(=O)c1cc(Nc2ncnc3c2cnn3-c2ccccc2)cc(C(=O)OC)c1	1.1	i	3	2%	0	1.4
CC(C)OC(=O)c1c2nc3ccccc3nc2n2c1[nH]c(=O)c1ccccc12	1	x	1	3%	5	2.3*
Cc1nn(-c2ccccc2)c2[nH]c(=O)c(CNc3ccc(N4CCOCC4)cc3)cc12	0.99	i	4	5%	11	1.1
Cc1nnc2sc(-c3ccc(NC(=O)c4cccnc4)cc3)nn12	1.1	i	18	10%	11	1.1
Cn1c(=O)c2c(nc(SCC(=O)N3CCc4ccccc43)n2Cc2ccccc2)n(C)c1=O	1	i	2	4%	11	1.1
COCCNC(=O)C(c1ccc(C)o1)N(C(=O)c1snc(C(N)=O)c1N)c1cc(C)cc(C)c1 (stereo not given)	1	i	10	12%	14	2.1*
Clc1ccc(C2Nc3ccccc3-n3cccc32)cc1 (stereo not given)	1	x	2	0%	0	2.4*
Cc1nc2sc(C(c3ccc(F)cc3)N3CCN(C(=O)c4ccco4)CC3)c(O)n2n1 (stereo not given)	0.99	i	1	6%	16	1
CCOC(=O)c1sc(Nc2nc3c(OC)cccc3s2)nc1C	1	+	0	9%	10	2.2*
Cn1c(C(=O)NCC2CCCO2)cc2c(=O)n3ccccc3nc21 (stereo not given)	1.1	x	9	9%	9	5*
